Data on 23 compounds can be found in PubChem BioAssay (Tox21).

Values joined by “and” are separate entries in the source; they are usually repeats but may differ in a detail not shown here. Identical values can stand only once. Unmarked numbers belong to inactive results. Results filed as inconclusive are left out. Active and inactive are the calls of the source. Unless noted, calls come from the whole dose curve; as a rule, active = well fitted curve in the direction sought with a large enough effect in the repeat runs; inconclusive = weak or mixed curves; inactive = no such curve, though single readings can be large; an effect the other way counts as inactive or inconclusive.

Experiment [1] deals with Acetylcholinesterase (Homo sapiens) (UniProt P22303). Briefly: Acetylcholinesterase (AChE) small molecule antagonists: enzyme-based qHTS assay (AID 1347397; calls by dose curve; note: nearly all actives have a fitted effect of over 55% in size; note: potency is the fitted concentration of half-maximal effect). The settings on record: Potency: AChE enzyme activity inhibition. The method, boiled down: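 Recombinant human AChE, dispensed at 50 mU/mL, was preincubated with Tox21 10K compounds or DMSO vehicle for 30 min at room temperature. DTNB plus acetylthiocholine was then added, and thiocholine was measured colorimetrically after a further 10 min.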

The target is the same in experiment [2]. Briefly: Acetylcholinesterase (AChE) small molecule antagonists: fluorescence cell-based qHTS assay (AID 1347398; calls by dose curve; note: nearly all actives have a fitted effect of over 50% in size). The following applies: Potency: AChE activity. The method, boiled down:
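Human SH-SY5Y cells were plated overnight at 37 C, exposed to compound for 30 min at 37 C, 5% CO2, then given acetylthiocholine plus Thiolite Green for 40 min at room temperature; thiocholine fluorescence (Ex/Em 490/520 nm) reports endogenous AChE activity.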

The target in experiment [3] is Cytochrome P450 2D6 (Homo sapiens) (UniProt P10635). Kind of experiment: Cytochrome P450 Family 2 Subfamily D Member 6 (CYP2D6) small molecule antagonists: luciferase reporter qHTS assay (AID 1671196). Note: nearly all actives have a fitted effect of over 50% in size. Note: potency is the fitted concentration of half-maximal effect. The method, boiled down: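 Read-out is luminescence from luciferin formed by CYP2D6 turnover of a proluciferin substrate, recorded as relative luminescence units. Reactions ran 1 h at room temperature after NADPH regeneration solution was added.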

The target in experiment [4] is Cytochrome P450 2C19 (Homo sapiens) (UniProt P33261). Kind of experiment: Cytochrome P450 Family 2 Subfamily C Member 19 (CYP2C19) small molecule antagonists: luciferase reporter qHTS assay (AID 1671197). Note: nearly all actives have a fitted effect of over 65% in size. Note: potency is the fitted concentration of half-maximal effect. Put shortly:
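P450-Glo CYP2C19 screening system; proluciferin substrate; DMSO compound stocks; 10 min RT preincubation; NADPH regeneration, 1 h at 37C; luciferin detection reagent, 20 min RT; luminescence as RLU.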

In experiment [5] the target is Cytochrome P450 2C9 (Homo sapiens) (UniProt P11712). Kind of experiment: Cytochrome P450 Family 2 Subfamily C Member 9 (CYP2C9) small molecule antagonists: luciferase reporter qHTS assay (AID 1671198). Note: nearly all actives have a fitted effect of over 50% in size. Note: potency is the fitted concentration of half-maximal effect. Put shortly: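 CYP2C9 activity was measured with a P450-Glo proluciferin substrate. Enzyme–substrate mix was held with compound for 10 min at room temperature, then NADPH regeneration solution was added for 1 h at 37C. Luciferin product was read as luminescence.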

In experiment [6] the target is Cytochrome P450 1A2 (Homo sapiens) (UniProt P05177). Briefly: Cytochrome P450 Family 1 Subfamily A Member 2 (CYP1A2) small molecule antagonists: luciferase reporter qHTS assay (AID 1671199). Note: nearly all actives have a fitted effect of over 50% in size. Note: potency is the fitted concentration of half-maximal effect. Put shortly:
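P450-Glo CYP1A2, 1536-well qHTS: enzyme/proluciferin substrate + cpd (DMSO), 10 min RT; NADPH regen, 1 h RT; detection reagent, 20 min; luminescence, RLU.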

The target of experiment [7] is Voltage-gated inwardly rectifying potassium channel KCNH2 (Homo sapiens) (UniProt Q12809). Briefly: Human Ether-a-go-go-Related Gene (hERG) channel small molecule antagonists: fluorescence cell-based qHTS assay (AID 1671200). Note: nearly all actives have a fitted effect of over 50% in size. Note: potency is the fitted concentration of half-maximal effect. The method, boiled down: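 Fluorescence at 540 nm emission (480 nm excitation) was recorded kinetically for 2 min at 1-second intervals once the thallium-containing stimulus reached cells previously loaded with FluxOR II dye.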

Experiment [8] concerns the target Cytochrome P450 3A4 (Homo sapiens) (UniProt P08684). Briefly: Cytochrome P450 Family 3 Subfamily A Member 4 (CYP3A4) small molecule antagonists: luciferase reporter qHTS assay (AID 1671201). Note: nearly all actives have a fitted effect of over 50% in size. Note: potency is the fitted concentration of half-maximal effect. Put shortly: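 qHTS, 1536-well. CYP3A4 + proluciferin substrate, cpd 10 min RT → NADPH regen 1 h RT → detection reagent 20 min → luminescence (RLU). Ketoconazole positive control.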

Experiment [9] deals with Acetylcholinesterase (Homo sapiens) (UniProt P22303). Briefly: Acetylcholinesterase (AChE) small molecule antagonists: enzyme-based qHTS assay with human liver microsomes (AID 1347399; calls by dose curve; note: nearly all actives have a fitted effect of over 60% in size). The settings on record: Potency: qHTS inhibition. The method, boiled down: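 Recombinant human AChE (50 mU/mL in the enzyme mix) and human liver microsomes (0.25 mg/mL final) were preincubated with compound and NADPH (0.25 mg/mL final) for 30 min at 37 C. Acetylthiocholine/DTNB was then added; thiocholine was read colorimetrically after 10 min at room temperature.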

Sequence of Voltage-gated inwardly rectifying potassium channel KCNH2 (Homo sapiens) (Q12809 whole entry, looked up): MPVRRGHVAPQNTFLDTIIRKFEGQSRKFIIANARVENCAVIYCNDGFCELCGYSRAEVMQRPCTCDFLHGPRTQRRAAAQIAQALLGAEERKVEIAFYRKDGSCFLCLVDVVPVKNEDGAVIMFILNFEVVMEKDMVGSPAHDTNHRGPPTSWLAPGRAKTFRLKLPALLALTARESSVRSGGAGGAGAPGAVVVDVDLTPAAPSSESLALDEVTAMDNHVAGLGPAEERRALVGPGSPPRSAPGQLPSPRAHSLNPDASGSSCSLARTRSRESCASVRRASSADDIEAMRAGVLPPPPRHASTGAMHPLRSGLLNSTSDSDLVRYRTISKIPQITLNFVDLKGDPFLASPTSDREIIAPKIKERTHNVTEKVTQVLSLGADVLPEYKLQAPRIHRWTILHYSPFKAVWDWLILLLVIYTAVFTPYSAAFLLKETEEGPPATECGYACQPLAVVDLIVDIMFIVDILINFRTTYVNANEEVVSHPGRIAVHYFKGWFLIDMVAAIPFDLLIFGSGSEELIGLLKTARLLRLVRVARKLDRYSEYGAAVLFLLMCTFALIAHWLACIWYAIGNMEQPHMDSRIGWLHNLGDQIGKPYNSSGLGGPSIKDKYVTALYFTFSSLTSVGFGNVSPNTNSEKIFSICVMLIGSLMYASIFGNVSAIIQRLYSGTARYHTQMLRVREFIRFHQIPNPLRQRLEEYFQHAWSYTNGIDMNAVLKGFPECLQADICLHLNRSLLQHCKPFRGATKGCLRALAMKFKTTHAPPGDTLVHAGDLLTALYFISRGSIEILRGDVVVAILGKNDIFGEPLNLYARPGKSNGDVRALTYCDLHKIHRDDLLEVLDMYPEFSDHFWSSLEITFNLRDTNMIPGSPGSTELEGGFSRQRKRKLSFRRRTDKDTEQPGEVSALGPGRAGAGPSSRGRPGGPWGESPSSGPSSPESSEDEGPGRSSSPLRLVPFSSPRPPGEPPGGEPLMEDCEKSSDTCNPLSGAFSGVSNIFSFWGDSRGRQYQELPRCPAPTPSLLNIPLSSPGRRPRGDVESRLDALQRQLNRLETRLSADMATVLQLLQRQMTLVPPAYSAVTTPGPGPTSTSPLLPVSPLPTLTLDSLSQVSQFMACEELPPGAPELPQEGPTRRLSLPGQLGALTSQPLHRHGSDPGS
Sequence of Acetylcholinesterase (Homo sapiens) (P22303 whole entry, looked up): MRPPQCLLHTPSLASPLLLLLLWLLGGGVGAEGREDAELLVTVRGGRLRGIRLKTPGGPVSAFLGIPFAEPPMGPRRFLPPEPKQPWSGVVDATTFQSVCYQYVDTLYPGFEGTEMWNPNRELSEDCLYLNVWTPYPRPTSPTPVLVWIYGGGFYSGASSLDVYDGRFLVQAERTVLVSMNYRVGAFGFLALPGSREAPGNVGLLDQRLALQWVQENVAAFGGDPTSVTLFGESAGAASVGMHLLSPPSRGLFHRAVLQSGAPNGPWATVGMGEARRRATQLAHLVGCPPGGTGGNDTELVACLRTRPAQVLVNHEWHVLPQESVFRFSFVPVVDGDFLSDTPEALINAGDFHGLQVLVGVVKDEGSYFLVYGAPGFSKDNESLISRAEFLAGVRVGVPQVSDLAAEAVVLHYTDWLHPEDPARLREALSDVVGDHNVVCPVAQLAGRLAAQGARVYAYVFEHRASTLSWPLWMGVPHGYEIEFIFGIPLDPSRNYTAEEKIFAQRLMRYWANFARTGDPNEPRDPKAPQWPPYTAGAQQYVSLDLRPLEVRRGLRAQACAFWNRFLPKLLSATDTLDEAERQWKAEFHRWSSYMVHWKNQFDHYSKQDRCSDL
Sequence of Cytochrome P450 2C9 (Homo sapiens) (P11712 whole entry, looked up): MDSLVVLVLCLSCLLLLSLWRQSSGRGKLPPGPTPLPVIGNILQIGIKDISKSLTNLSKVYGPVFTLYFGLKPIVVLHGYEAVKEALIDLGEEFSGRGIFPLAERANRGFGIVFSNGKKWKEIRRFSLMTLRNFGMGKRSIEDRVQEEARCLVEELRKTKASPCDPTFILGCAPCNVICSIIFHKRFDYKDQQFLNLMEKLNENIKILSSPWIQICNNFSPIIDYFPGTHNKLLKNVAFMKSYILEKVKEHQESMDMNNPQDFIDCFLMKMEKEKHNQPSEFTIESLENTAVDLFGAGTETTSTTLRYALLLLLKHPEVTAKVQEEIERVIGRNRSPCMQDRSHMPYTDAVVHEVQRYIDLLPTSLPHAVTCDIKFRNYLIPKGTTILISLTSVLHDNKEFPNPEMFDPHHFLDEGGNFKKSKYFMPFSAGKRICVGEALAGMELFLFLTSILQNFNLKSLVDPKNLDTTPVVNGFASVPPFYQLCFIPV
Sequence of Cytochrome P450 3A4 (Homo sapiens) (P08684 whole entry, looked up): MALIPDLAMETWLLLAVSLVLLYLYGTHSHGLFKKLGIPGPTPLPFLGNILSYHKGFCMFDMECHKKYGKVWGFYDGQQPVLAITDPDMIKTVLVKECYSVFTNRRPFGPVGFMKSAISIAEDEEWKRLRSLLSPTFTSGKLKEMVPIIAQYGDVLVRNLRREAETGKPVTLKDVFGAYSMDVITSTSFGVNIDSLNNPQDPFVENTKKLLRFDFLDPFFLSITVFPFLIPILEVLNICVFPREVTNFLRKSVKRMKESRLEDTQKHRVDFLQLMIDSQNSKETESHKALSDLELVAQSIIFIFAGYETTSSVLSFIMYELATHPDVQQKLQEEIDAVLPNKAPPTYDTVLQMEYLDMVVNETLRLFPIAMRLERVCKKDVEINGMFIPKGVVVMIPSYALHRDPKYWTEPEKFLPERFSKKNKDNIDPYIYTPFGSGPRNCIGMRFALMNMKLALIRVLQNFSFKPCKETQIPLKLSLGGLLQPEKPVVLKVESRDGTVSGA
Sequence of Cytochrome P450 2D6 (Homo sapiens) (P10635 whole entry, looked up): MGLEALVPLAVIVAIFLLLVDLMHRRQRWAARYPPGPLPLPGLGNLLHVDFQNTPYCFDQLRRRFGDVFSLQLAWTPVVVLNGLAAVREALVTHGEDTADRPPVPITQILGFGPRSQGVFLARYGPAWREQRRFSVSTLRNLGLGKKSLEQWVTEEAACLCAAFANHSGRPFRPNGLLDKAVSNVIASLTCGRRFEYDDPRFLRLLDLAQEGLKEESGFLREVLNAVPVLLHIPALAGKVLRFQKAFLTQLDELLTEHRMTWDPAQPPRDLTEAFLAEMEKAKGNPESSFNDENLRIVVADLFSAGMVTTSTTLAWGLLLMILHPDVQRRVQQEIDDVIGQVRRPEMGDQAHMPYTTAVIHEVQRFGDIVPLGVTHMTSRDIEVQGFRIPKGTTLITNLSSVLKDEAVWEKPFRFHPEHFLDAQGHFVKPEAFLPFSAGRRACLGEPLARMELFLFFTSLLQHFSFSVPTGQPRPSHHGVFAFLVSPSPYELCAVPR
Sequence of Cytochrome P450 1A2 (Homo sapiens) (P05177 whole entry, looked up): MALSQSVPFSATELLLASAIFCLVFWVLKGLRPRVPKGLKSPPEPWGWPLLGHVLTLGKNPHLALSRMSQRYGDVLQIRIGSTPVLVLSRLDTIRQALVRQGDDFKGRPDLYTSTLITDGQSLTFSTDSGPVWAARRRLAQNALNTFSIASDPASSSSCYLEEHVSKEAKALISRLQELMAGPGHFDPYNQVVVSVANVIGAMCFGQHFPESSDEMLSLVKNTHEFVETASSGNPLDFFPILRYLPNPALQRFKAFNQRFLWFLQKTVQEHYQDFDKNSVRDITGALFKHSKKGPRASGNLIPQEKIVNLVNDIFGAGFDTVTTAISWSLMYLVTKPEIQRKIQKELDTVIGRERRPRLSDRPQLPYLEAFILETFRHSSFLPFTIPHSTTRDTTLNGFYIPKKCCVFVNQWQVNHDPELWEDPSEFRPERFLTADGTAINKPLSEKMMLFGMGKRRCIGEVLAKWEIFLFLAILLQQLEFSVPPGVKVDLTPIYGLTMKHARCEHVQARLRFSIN
Sequence of Cytochrome P450 2C19 (Homo sapiens) (P33261 whole entry, looked up): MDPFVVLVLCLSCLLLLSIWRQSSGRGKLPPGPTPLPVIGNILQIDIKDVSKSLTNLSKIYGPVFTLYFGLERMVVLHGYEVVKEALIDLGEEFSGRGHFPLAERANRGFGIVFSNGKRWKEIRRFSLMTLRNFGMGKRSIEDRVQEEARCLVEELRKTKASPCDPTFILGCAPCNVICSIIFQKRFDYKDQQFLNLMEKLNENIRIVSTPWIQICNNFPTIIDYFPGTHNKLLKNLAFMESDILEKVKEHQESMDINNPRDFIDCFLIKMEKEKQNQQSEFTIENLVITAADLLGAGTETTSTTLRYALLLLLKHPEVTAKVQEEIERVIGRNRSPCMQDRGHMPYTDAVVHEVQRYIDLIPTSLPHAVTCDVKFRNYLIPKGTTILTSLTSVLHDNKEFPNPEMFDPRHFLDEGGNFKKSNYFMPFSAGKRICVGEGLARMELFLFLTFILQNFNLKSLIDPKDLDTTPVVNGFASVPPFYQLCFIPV

On to `Oc1ccccc1Br`, for which the Potency result in experiment [1], in experiment [2], in [3], in experiment [4], in [5] and in experiment [6] was “inactive” in each case. Besides, the Potency result in experiment [7] and in [8] was “inactive” throughout.

Consider `CC(C)CC(C)N` (centres undefined), for which the Potency entry in [1], in [9], in experiment [3], in experiment [4], in [5] and in experiment [6] was “inactive” in each case. Also, the Potency result in [7] and in [8] was “inactive” throughout.

As for `CC(C)OS(C)(=O)=O`, the Potency result in experiment [1], in experiment [2], in [4], in experiment [5], in experiment [7] and in experiment [8] was “inactive” each time. The Potency in experiment [3] and in experiment [6] was 40.2 µM (active) each time.

Turning to `N#C/C=C/C#N`, the Potency entry in experiment [1], in experiment [9] and in [7] was “inactive” throughout. In addition, the Potency in experiment [3] was 74.4 µM (active); in experiment [4], 18.7 µM (active); in experiment [5] it was 37.3 µM (active); in experiment [6], 29.6 µM (active); in experiment [8], 37.3 µM (active).

With `CC1(c2ccc(Oc3ccccc3)cc2)OC(=O)N(Nc2ccccc2)C1=O` (centres undefined), the Potency result in experiment [1], in experiment [2] and in experiment [3] was “inactive” in each case. The Potency in [4] was 12.7 µM (active); in experiment [5], 8.99 µM (active); in [6] it was 35.8 µM (active); in experiment [8] it was 11.3 µM (active).

Turning to `CC(C)OC(=S)S`, the Potency result in experiment [1], in experiment [9], in experiment [3], in experiment [4] and in experiment [7] was “inactive” throughout. For the same compound, the Potency in experiment [5] is 31.7 µM (active).

Turning to `CCC(C)(C)C(=O)OC1=C(c2ccc(Cl)cc2Cl)C(=O)OC12CCCCC2`, the Potency entry in experiment [1], in experiment [2] and in experiment [7] was “inactive” throughout. Moreover, the Potency in [5] was 31.7 µM (active); in experiment [8], 14.2 µM (active).

As to `COCC(=O)N(c1c(C)cccc1C)[C@H](C)C(=O)OC`, the Potency result in experiment [1], in experiment [2], in experiment [3], in experiment [5], in experiment [7] and in experiment [8] was “inactive” in each case. Also, the Potency in [4] is 79.6 µM (active).

Regarding `COc1ccc([N+](=O)[O-])cc1O`, the Potency entry in experiment [1], in experiment [9], in experiment [7] and in [8] was “inactive” each time.

For the compound `c1ccc(Nc2ccc3ccccc3c2)cc1`, the Potency result in experiment [1], in [9] and in [7] was “inactive” each time. For the same compound, the Potency is 7.06 µM (active) and 5.64 µM (active) in experiment [4]; 35.4 µM (active) and 31.7 µM (active) in [5]; 3.54 µM (active) and 3.56 µM (active) in experiment [6]; 22.3 µM (active) and 35.6 µM (active) in experiment [8].

On to `ClC1=C(Cl)[C@]2(Cl)[C@@H]3[C@@H]4C[C@@H]([C@H]5O[C@@H]45)[C@@H]3[C@@]1(Cl)C2(Cl)Cl`, for which the Potency result in [1] is “inactive”. In experiment [3], the Potency was 25.2 µM (active).

As for `CCCCN(CCCC)C(=S)[S-].CCCCN(CCCC)C(=S)[S-].[Zn+2]`, the Potency result in experiment [1], in experiment [9] and in [7] was “inactive” each time. Besides, the figures for the Potency in experiment [4] and in experiment [8] were 79.6 µM (active) and 28.3 µM (active), respectively.

Turning to `ClC1=C(Cl)C2(Cl)C3C(Cl)C=CC3C1(Cl)C2(Cl)Cl` (centres undefined), the Potency entry in experiment [1], in experiment [9] and in experiment [3] was “inactive” in each case. Also, the Potency is 8.98 µM (active) and 20 µM (active) in experiment [4]; 21.9 µM (active) in [7].

Turning to `Clc1ccc(-c2ccccc2)cc1`, the Potency result in experiment [1], in experiment [9], in [3], in [5], in [7] and in experiment [8] was “inactive” throughout. In addition, the Potency in [6] is 39.9 µM (active).

In the case of `O=CC(Br)(Br)Br`, the Potency entry in experiment [1], in experiment [9], in experiment [3], in experiment [7] and in experiment [8] was “inactive” each time. For the same compound, the Potency in experiment [5] was 14.1 µM (active); in experiment [6] it was 28.2 µM (active).

As for `Clc1ccc(-c2ccc(Cl)c(Cl)c2Cl)c(Cl)c1Cl`, the Potency entry in experiment [1], in experiment [9], in experiment [7] and in experiment [8] was “inactive” throughout. The Potency in experiment [4] was 1.91 µM (active); in experiment [5], 17 µM (active); in experiment [6] it was 33.9 µM (active).

In the case of `CCOCn1c(-c2ccc(Cl)cc2)c(C#N)c(Br)c1C(F)(F)F`, the Potency entry in [1] and in experiment [9] was “inactive” throughout. Further, the Potency in experiment [3] is 35.6 µM (active); in [5] it was 8.94 µM (active); in experiment [6], 0.633 µM (active).

`CCCN(CCC)c1c([N+](=O)[O-])cc(S(N)(=O)=O)cc1[N+](=O)[O-]`: the Potency entry in [1] and in experiment [9] was “inactive” in each case. In addition, the Potency was 37.9 µM (active) in experiment [4], 5.12 µM (active) in experiment [5], 51.2 µM (active) in [6] and 21.3 µM (active) in experiment [8].

Turning to `CC(=O)C(Cl)(Cl)Cl`, the Potency result in [1], in experiment [9], in experiment [7] and in experiment [8] was “inactive” each time. The values for the Potency in experiment [4] and in experiment [5] were 54.5 µM (active) and 15.3 µM (active), respectively.

Consider `Cc1ccc(OP(=O)(Oc2ccccc2)Oc2ccccc2)cc1`, for which the Potency in [1] was 20.3 µM (active); in experiment [4], 3.22 µM (active); in experiment [5], 6.42 µM (active); in experiment [6], 11.4 µM (active); in experiment [7], 24.9 µM (active). Besides, the Potency result in [3] and in experiment [8] was “inactive” in each case.

In the case of `CC(=O)/C=C/c1ccc2c(c1)OCO2`, the Potency entry in [1], in [9] and in experiment [7] was “inactive” throughout. Moreover, the Potency is 14.2 µM (active) in experiment [4], 8.01 µM (active) in experiment [5], 0.226 µM (active) in [6] and 2.53 µM (active) in experiment [8].

As for `CCOCCOC(C)=O`, the Potency entry in experiment [1], in [9] and in experiment [7] was “inactive” throughout. The Potency in [3] is 71 µM (active); in [4], 79.6 µM (active); in experiment [6] it was 43.5 µM (active).

With `CCCCCCCCCCCCCCCCCCn1cc[n+](C)c1`, the Potency in experiment [1] was 28.1 µM (active); in experiment [3] it was 0.888 µM (active); in [4], 79.2 µM (active); in [6], 56.1 µM (active); in experiment [7], 6.88 µM (active). Besides, the Potency entry in experiment [9] was “inactive”.
